Compounds without any hit were thinned out: in the full panel of roughly 83,000, 20% have a hit.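 For each line, cells grew in 96-well plates with the test compound present at a single concentration for 48 hours.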 A number with no mark means an inactive call. The source made the active and inactive calls. Rule for the calls: active = growth percent below 10; inactive = the rest.

Some test systems named below: NCI-H23 lung; NCI-H226 lung; NCI-H322M lung; HOP-62 NSCLC; NCI-H460 lung; HOP-92 NSCLC; NCI-H522 lung; A549/ATCC NSCLC; 786-0 renal; COLO 205 colon.
Assay in all cases: NCI-60 one-dose screen, 48 h (100 = growth as untreated, 0 = no growth, -100 = all killed)
Conditions in all cases: 10 µM unless noted

As for `O=C(Cn1c(-c2ccccc2)nc2ccccc21)N=Nc1c(O)[nH]c2ccc(Cl)cc12`, the growth is 20.8% with NCI-H23 lung; -62.1% (active) in the experiment with NCI-H226 lung; 5% (active) in the experiment on NCI-H322M lung; -58.6% (active) with HOP-62 NSCLC; 3.44% (active) with NCI-H460 lung; -41.7% (active) with HOP-92 NSCLC. Besides, the growth is 40.5% in the experiment on NCI-H522 lung, 6.42% (active) in the experiment on A549/ATCC NSCLC, -18.5% (active) with 786-0 renal and -40.3% (active) in the experiment on COLO 205 colon.

In the case of `Cc1ccc(Cl)cc1NC(=O)Nc1nc2ccc([N+](=O)[O-])cc2s1`, the growth in the experiment on NCI-H23 lung was -28.6% (active); in the experiment with NCI-H226 lung, -9.03% (active); in the experiment on NCI-H322M lung, -6.17% (active); in the experiment with HOP-62 NSCLC, -68.1% (active); in the experiment on NCI-H460 lung, -41.5% (active); in the experiment with HOP-92 NSCLC it was -28.6% (active). The growth with NCI-H522 lung was -36.8% (active); in the experiment with A549/ATCC NSCLC, -25.8% (active); with 786-0 renal, -27.9% (active); with COLO 205 colon, -87.9% (active).

`O=C(N/N=C/c1occc1Br)c1[nH]c2ccc(Br)cc2c1-c1ccccc1`: the growth in the experiment with NCI-H23 lung is -100% (active); with NCI-H226 lung it was -82.5% (active); with NCI-H322M lung it was -81.2% (active); with HOP-62 NSCLC it was -69.1% (active); in the experiment with NCI-H460 lung it was -86.2% (active); in the experiment with HOP-92 NSCLC, -74.1% (active). The growth with NCI-H522 lung was -86.9% (active); with A549/ATCC NSCLC it was -41.7% (active); with 786-0 renal, -76.6% (active); in the experiment with COLO 205 colon it was -73.5% (active).

On to `COc1cc(C2CC(c3ccc(C(F)(F)F)cc3)=Nc3c(N)nc(N)nc3N2)ccc1Oc1nc(Nc2ccc(F)cc2)nc(N(C)C)n1` (stereo not given), for which the growth in the experiment on NCI-H23 lung was 82.2%; with NCI-H226 lung, 58.6%; in the experiment on NCI-H322M lung it was 90.8%; in the experiment on HOP-62 NSCLC, 81.2%; in the experiment on NCI-H460 lung, 13%; with HOP-92 NSCLC it was 33.3%. Moreover, the growth with NCI-H522 lung is 30%; in the experiment with A549/ATCC NSCLC it was 45.9%; in the experiment on 786-0 renal it was 39.1%; in the experiment on COLO 205 colon, 39%.

Turning to `COc1cc(/C=C/C(=O)c2cnn(-c3cc(=O)[nH]c4ccccc34)c2C)cc(OC)c1OC`, the growth with NCI-H23 lung is 3.65% (active); in the experiment on NCI-H226 lung, 21.9%; in the experiment with NCI-H322M lung, 12.8%; with HOP-62 NSCLC, -1.9% (active); in the experiment on NCI-H460 lung, 7.98% (active); in the experiment on HOP-92 NSCLC, 23.3%. Further, the growth in the experiment with NCI-H522 lung is -18.1% (active); with A549/ATCC NSCLC, 7.4% (active); in the experiment on 786-0 renal, 18.2%; with COLO 205 colon it was 4.15% (active).

Regarding `COc1ccc(-c2cc(C(=O)N=Nc3c(O)[nH]c4ccc(Cl)cc34)c3ccccc3n2)cc1`, the growth is 14.3% in the experiment on NCI-H23 lung; 81.8% in the experiment with NCI-H226 lung; 79% in the experiment with NCI-H322M lung; -20.9% (active) in the experiment on HOP-62 NSCLC; 0.622% (active) with NCI-H460 lung; 117% with HOP-92 NSCLC. The growth in the experiment with NCI-H522 lung was -16.1% (active); in the experiment with A549/ATCC NSCLC, -4.4% (active); in the experiment on 786-0 renal it was 72.4%; with COLO 205 colon it was 7.83% (active).

Regarding `COc1cc(/C=N/NC(=O)c2ccc(OCc3nc4ccc(C)cc4[nH]3)cc2)cc(OC)c1OC`, the growth is 22.3% in the experiment with NCI-H23 lung; 43% in the experiment with NCI-H226 lung; 66.2% with NCI-H322M lung; 62.5% in the experiment on HOP-62 NSCLC; 33.6% in the experiment on NCI-H460 lung; 96.5% with HOP-92 NSCLC. Moreover, the growth in the experiment on NCI-H522 lung was 28.1%; with A549/ATCC NSCLC it was 28.4%; in the experiment with 786-0 renal, 41.2%; in the experiment with COLO 205 colon, 8.02% (active).

As to `c1n[nH]cc1-c1nc2ccc3[nH]ncc3c2c2c1CC1(CCOCC1)CC2`, the growth is 44.2% in the experiment on NCI-H23 lung; 27.3% in the experiment on NCI-H226 lung; 48.6% with NCI-H322M lung; 55.5% with HOP-62 NSCLC; 29.4% in the experiment with NCI-H460 lung; 70.7% in the experiment with HOP-92 NSCLC. Besides, the growth in the experiment on NCI-H522 lung was 7.31% (active); in the experiment with A549/ATCC NSCLC, 44.7%; with 786-0 renal, 48.2%; with COLO 205 colon it was 30.3%.

For `CC[C@]12C=CCN3CC[C@@]4(c5ccc(OC)cc5N(C)[C@H]4[C@@](O)(C(=O)OC)[C@@H]1OC(=O)CCCC[P+](c1ccc(F)cc1)(c1ccc(F)cc1)c1ccc(F)cc1)[C@@H]32`, the growth was 23.6% in the experiment with NCI-H23 lung; 38% in the experiment on NCI-H226 lung; 52.9% in the experiment on NCI-H322M lung; 50.9% with HOP-62 NSCLC; 20.3% with NCI-H460 lung; -12.2% (active) in the experiment with HOP-92 NSCLC. In addition, the growth was -11.6% (active) in the experiment with NCI-H522 lung, 37.5% in the experiment on A549/ATCC NSCLC, 87.1% in the experiment with 786-0 renal and -43.4% (active) in the experiment with COLO 205 colon.

In the case of `COc1cc(NC(=O)C(C)C)ccc1C(=O)NC(=S)Nc1ccc(S(N)(=O)=O)cc1`, the growth with NCI-H23 lung was 102%; in the experiment with NCI-H226 lung, 115%; in the experiment on NCI-H322M lung, 99.7%; in the experiment on HOP-62 NSCLC, 91.6%; in the experiment with NCI-H460 lung, 107%; in the experiment on HOP-92 NSCLC it was 78%. Moreover, the growth with NCI-H522 lung is 76.3%; in the experiment with A549/ATCC NSCLC, 106%; in the experiment with 786-0 renal, 79.6%; in the experiment on COLO 205 colon, 118%.

`C/C(=N\Nc1ccc(C(=O)O)cc1)c1cnn(-c2cc(=O)[nH]c3ccc(C)cc23)c1C`: the growth with NCI-H23 lung was 106%; with NCI-H226 lung, 90.1%; with NCI-H322M lung, 98.2%; in the experiment on HOP-62 NSCLC, 93.1%; in the experiment with NCI-H460 lung it was 109%; in the experiment with HOP-92 NSCLC, 6.13% (active). The growth is 89.4% in the experiment on NCI-H522 lung, 104% with A549/ATCC NSCLC, 93.2% in the experiment on 786-0 renal and 118% in the experiment with COLO 205 colon.

For `C=CCSc1nnc(-c2ccc(-c3nc4ccc(Cl)cc4[nH]3)cc2)o1`, the growth was 76.2% in the experiment with NCI-H23 lung; 103% in the experiment on NCI-H226 lung; 86.7% in the experiment on NCI-H322M lung; 39.9% with HOP-62 NSCLC; 38.1% with NCI-H460 lung; 81.8% with HOP-92 NSCLC. The growth in the experiment on NCI-H522 lung was 29.8%; with A549/ATCC NSCLC it was 60.3%; in the experiment with 786-0 renal it was 76.4%; in the experiment with COLO 205 colon it was 55.7%.

Regarding `CC(C)(C)c1cc(-c2cc(-c3ccccc3)[nH]c(=O)c2C#N)cc(C(C)(C)C)c1`, the growth is 40.4% in the experiment with NCI-H23 lung; 3.42% (active) with NCI-H226 lung; 23.6% with NCI-H322M lung; -40.2% (active) in the experiment with HOP-62 NSCLC; 14.9% in the experiment with NCI-H460 lung; -16% (active) in the experiment with HOP-92 NSCLC. Besides, the growth is 41.8% in the experiment with NCI-H522 lung, 5.52% (active) with A549/ATCC NSCLC, 23% with 786-0 renal and 91.5% with COLO 205 colon.

The values above are taken from PubChem BioAssay (NCI).
